FMDV antiviral: foot and mouth disease virus antiviral activity | FMDV antiviral cell-based qHTS | Potency, µM (doses to about 57.9 µM), without a hit: at the highest dose activity change, negative = inhibition, hits mostly inhibitors | 410,000 compounds, 1.2% hits; calls by dose curve; tested in HEK293T cells; also: read-out not given here; potency is read from the fitted curve at half-maximal effect; nearly all actives have a fitted effect of over 45% in size
Marburg entry inh: inhibitors of Marburg virus binding or cell entry. Marburg virus pseudotyped entry inhibition, cell reporter. Potency, µM (titrated, usually from 37.8 µM), for the others: top-dose activity change, negative = inhibition, actives largely listed as inhibitors. 300,000 compounds, 1.8% hits. AID 540276; calls by dose curve; tested in HEK293 cells; also: potency is read from the fitted curve at half-maximal effect
HCMV inh: inhibitors of human cytomegalovirus; HFF cells, HCMV-luciferase reporter, 72 h; hits give low values; activity change, negative = inhibition, % at 57.5 µM; 410,000 compounds, 4.5% hits; AID 1259415; in the data active = activity change below about -60%; inconclusive = no clear call, values can overlap the other calls; inactive = above about -39%
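Two-dose cell screen: HFF monolayers treated with compounds and infected with luciferase-expressing HCMV at 1 PFU/cell, 72 h at 37C, then lysed for luciferase measurement.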
LASV entry inh: inhibitors of Lassa virus binding or cell entry | 300,000 compounds, 1.2% hits | Lassa virus pseudotype entry inhibition, cell reporter | Potency, µM (titrated, usually from 37.9 µM), without a hit: top-dose activity change, negative = inhibition, hits mostly inhibitors; calls by dose curve; tested in HEK293 cells; also: potency is read from the fitted curve at half-maximal effect; nearly all actives have a fitted effect of over 50% in size
* = called active by the depositor; u = inconclusive; x = not tested or not shown; [ ] = dose if it differs, or a comment. Only some compounds are listed: those with a hit (about 6.2% of all), similar ones and a draw of the others. % is scaled to controls: 0 for no effect and ±100 for the full control effect.

SMILES | FMDV antiviral | Marburg entry inh | HCMV inh | LASV entry inh
Cn1c(=O)c2c(nc(Oc3cccc(Br)c3)n2C)n(C)c1=O | -10% | x | -10 | x
CN(C(Cc1ccc(OS(=O)(=O)c2cccc3cnccc23)cc1)C(=O)N1CCN(c2ccccc2)CC1)S(=O)(=O)c1cccc2cnccc12 (stereo unspecified) | -19% | x | x | x
Cc1ccc(-c2nc(C(=O)NCCCN(C)C)cc3c2[nH]c2ccccc23)cc1 | u | x | -98* | x
O=S(=O)(Cc1ccccc1)c1cnc2ccccc2n1 | 11µM* | -14% | -33 | -13%
COc1ccc(-c2cc(C(=O)O)c(C)o2)cc1OC | 13µM* | u | -17 | u
Cc1c(C(=O)NCCc2ccc(Cl)cc2)sc2nc3n(c(=O)c12)CCCC3 | -21% | x | u | u
CC(C(O)c1ccc(O)cc1)N1CCC(Cc2ccccc2)CC1 (stereo unspecified) | u | 21µM* | u | 23µM*
O=C(CO/N=C/c1ccc(OC(F)F)cc1)NCc1cccs1 | 0% | u | -39 | -9%
Cc1ccc(C)c(S(=O)(=O)N2CCCOC2CNC(=O)C(=O)NCc2ccccc2)c1 (stereo unspecified) | 3% | u | -28 | u
CCOc1ccc(NC(=O)c2ccncc2)cc1 | 15% | -13% | 13 | 30%
Cc1cc(C)c2nc(C)cc(Nc3ccc(C(=O)NCCO)cc3)c2c1 | -24% | 11µM* | -91* | -28%[46.1 µM]
O=C(CCCn1c(=S)[nH]c2cc3c(cc2c1=O)OCO3)N1CCN(c2ccccc2)CC1 | -13% | 9% | -10 | -11%
Cc1ccccc1C(=O)O/N=C(\N)Cc1cccs1 | 2% | u | -62* | 9%[46.1 µM]
COc1ccccc1C1CN(CC(=O)N2CCC(C(O)c3ccccn3)CC2)Cc2ccccc2O1 (stereo unspecified) | 2% | x | x | x
CCOC(=O)N1CCN(S(=O)(=O)c2ccc(C(=O)NNc3nc4c(C)cc(C)cc4s3)cc2)CC1 | -16% | u | -104* | u
CCOc1ccc(NC(=S)NNc2ccnc3cc(Cl)ccc23)cc1 | u | u | 54 | -1%
O=[N+]([O-])c1cc2no[n+]([O-])c2cc1N1CCCCC1 | 32µM* | 2% | -63* | -17%
CC(=O)Nc1nc(-c2ccc3c(c2)CC(C)N3C(=O)C2CC2)c(C)s1 (stereo unspecified) | 0% | -16%[46.1 µM] | -100* | 6%
COC(=O)[C@]12CCCCC=C1N(CCC1=CCCCC1)C(=O)[C@H](CC(=O)NCc1cccc(C(F)(F)F)c1)C2 | -3% | x | -12 | x
Cc1ccc(-n2ncc3c(SCc4cccc(C)c4)ncnc32)cc1 | 8% | u | -3 | 2%
Cc1ccc(-n2c(C)cc(C(=O)CSc3n[nH]c(N)n3)c2C)cc1 | -8% | -7% | -70* | u
CN1CCCN=C1COC(=O)[C@@](O)(c1ccccc1)C1CCCCC1 | x | -6% | x | x
COc1ccccc1C1C=C(c2ccc(Cl)cc2)Nc2nc(-c3ccc(Cl)cc3)nn21 (stereo unspecified) | -14% | u | -78* | u
O=C(Nc1nc(-c2ccc(Cl)s2)cs1)c1ccncc1 | x | u | -77* | -21%
CCN(CC)C(=O)c1cccc(-c2csc(C(C)(O)c3ccc(F)c(F)c3)n2)c1 (stereo unspecified) | 25µM* | x | x | x
SMILES | FMDV antiviral | Marburg entry inh | HCMV inh | LASV entry inh
CS(=O)(=O)c1ccc(Nc2nccc3[nH]c(-c4ccsc4)cc23)cc1 | x | x | -9 | x
Cc1cccc(N=C2NC(=O)C(CO)(CO)S2)c1 | -1% | 21% | 1 | u
Cc1cc(SCC(=O)c2ccc(O)c(O)c2)nc2ccccc12 | -19% | u | -70* | -4%
CC(=O)Nc1ccc(S(=O)(=O)N2CCN(S(=O)(=O)c3ccc(NC(C)=O)cc3)CC2)cc1 | -17% | 10%[46.1 µM] | x | 1%[46.1 µM]
Nc1ccccc1N1C(=O)c2ccccc2C1=O | x | x | 12 | x
CCc1ccccc1NC(=O)C1CCN(C(=O)N2CC(C)Oc3ccc(Cl)cc32)CC1 (stereo unspecified) | -10% | x | 0 | u
Cc1ccc2c(CN3CCN(S(=O)(=O)c4ccc5c(c4)OCCO5)CC3)cc(=O)oc2c1C | u | u | -78* | u
COc1c2ccc(OCC/C(C)=C/C(=O)C=C(C)C)cc2nc2occc12 | -12% | x | -101* | x
CN(c1ccccc1)S(=O)(=O)c1ccc(C(=O)Nc2cccc(S(=O)(=O)N3CCOCC3)c2)cc1 | u | x | -95* | x
CCCS(=O)(=O)NC(=O)C1(C)CCN(C(=O)c2ccccc2OC(F)(F)F)C1 (stereo unspecified) | 3% | x | 16 | x
NS(=O)(=O)c1ccc(CCNCc2ccccc2OCc2ccc(F)cc2)cc1 | u | u | -67* | u
Cc1ncc2c(c1CNC(=O)c1ccc3c(c1)OCO3)CCN(C(=O)c1cn3ccccc3n1)C2 | -1% | x | x | x
O=C(Nc1ncc(Cc2cccc(Cl)c2)s1)c1cccs1 | 14% | 10µM* | 80 | 8.9µM*
CCOc1ccc(C(=O)Nc2cc(-c3nc4ccccc4[nH]3)ccc2Cl)cc1[N+](=O)[O-] | -11% | 8.9µM* | -85* | u
CCC(C)(C)NC(=O)C(c1cccc(OC)c1OC)N(C(=O)CCC(=O)Nc1cc(C)on1)C(C)C (stereo unspecified) | -16% | 16%[46.1 µM] | -79* | 4%
CC1CCN(CCCNC(=O)c2cc3c(s2)-c2ccccc2OC3)CC1 | -9% | x | -18 | x
CCN(C(=O)c1cn(CC)c(=O)c2cc(OC)c(OC)cc12)c1ccccc1F | -15% | 1%[46.1 µM] | -13 | 9%[46.1 µM]
COc1cc(OC)c(OC)cc1CNC(=O)c1cc(S(=O)(=O)N(C)c2ccccc2OC)ccc1C | 28µM* | x | -25 | x
CCSc1nnc(C(C)NS(=O)(=O)c2cccc(Cl)c2C)n1C (stereo unspecified) | 0% | x | x | x
CCOC(=O)c1ccc(N2C(=O)c3n[nH]c(-c4cccs4)c3C2c2cccc(OC)c2)cc1 (stereo unspecified) | u | 10µM* | -107* | u
Cc1cccc(OCC(=O)Nc2c(C)ccc3nsnc23)c1C | -7% | 0%[46.1 µM] | -21 | u
O=C(/C=C/c1cn(-c2ccccc2)nc1-c1cccnc1)c1ccco1 | 14µM* | u | -99* | 10µM*
CC(=O)N1CN(C2CC(C)(C)NC(C)(C)C2)Cc2c1sc1c2CCCC1 | -19% | u | -63* | u
O=C1Cc2cc(CCN3CCN(c4nsc5ccccc45)CC3)c(Cl)cc2N1 | x | u | x | 5.8µM*
C[C@H](CO)N1C[C@H](C)[C@H](CN(C)C(=O)Nc2ccc(F)cc2)Oc2ncc(Br)cc2C1=O | x | x | 9 | x
O=C(Nc1ccc(-n2ccc(C(F)(F)F)n2)cc1)Nc1cccc(Cl)c1 | x | x | -84* | x
CC1CCCN1c1ccnc2cc(Cl)ccc12 (stereo unspecified) | -21% | u | -39 | -12%[46.1 µM]
CCCCCCCCCCOC(=O)Cn1c(COc2ccccc2C)[n+](C)c2ccccc21 | u | 25µM* | x | 8.9µM*

Bioassay records from PubChem.
